Laboratory results reported in PubChem BioAssay (EPA / NIEHS).
“And” between values parts separate entries of the source, which are not always exact repeats. Equal entries are not always repeated. Some structures have more than one record in an assay (separate samples or runs), and their calls can disagree. The source made the active and inactive calls. How the source made its calls: active means hit-call score of the fitted dose curve at least 0.9, where 1 is the maximum; inactive means score below 0.9.

Experiment: ATG_PXRE_CIS: Attagene CIS-FACTORIAL HepG2 Assay for human Pregnane X Receptor Element (PXRE) (AID 2282957)
Details: HepG2 Attagene CIS-FACTORIAL PXRE reporter, mRNA; actives raise or lower the signal
Protocol: ATG_CIS is a cell-based, multiplexed-readout assay that uses HepG2, a human liver cell line, with measurements taken at 24 hours after chemical dosing in a 24-well plate.ATG_PXRE_CIS is one of 52 assay component(s) measured or calculated from the ATG_CIS assay. It is designed to make measurements of mRNA induction, a form of inducible reporter, as detected with fluorescence intensity signals by Reverse transcription polymerase chain reaction (RT-PCR) and Capillary electrophoresis technology.Data from the assay component ATG_PXRE_CIS was analyzed into 1 assay endpoint. This assay endpoint, ATG_PXRE_CIS, was analyzed with bidirectional fitting relative to DMSO as the negative control and baseline of activity. Using a type of inducible reporter, measures of mRNA for gain or loss-of-signal activity can be used to understand the reporter gene at the transcription factor-level as they relate to the gene NR1I2. Furthermore, this assay endpoint can be referred to as a primary readout, because this assay has produced multiple assay endpoints where this one serves a reporter gene function. To generalize the intended target to other relatable targets, this assay endpoint is annotated to the nuclear receptor intended target family, where the subfamily is non-steroidal.
Human liver HepG2 cells are transiently transfected with multiple reporter transcription units (MRTUs) in 6-well plates using FuGene 6 reagent (Roche; 3 ml FuGene/1 mg DNA). The MRTU constructs are regulated by a cis-regulating element (promoter). […] A major difference between the CIS and TRANS system is that in CIS activities of endogenous TFs are measured, whereas the TRANS assay evaluates changes in activities of exogenous, chimeric NR-Gal4 proteins. […] At the end of 24 hour incubation, total RNA was isolated using TriZol reagent (Invitrogen). The isolated RNA is then reverse-transcribed using oligo(dT) primer and Mo-MLV reverse transcriptase (Invitrogen) with DNAse I (Ambion) treatment for 30 min. The one-tenth of the produced cDNA was amplified by PCR using Taq DNA polymerase (Invitrogen) and two reporter sequence-specific primers. The PCR products were fluorescently labeled by primer extension with 6-arboxyfluorescein (6-FAM) 5'-labeled reporter sequence-specific primer (2 min at 95 C, 20 s at 68 C and 10 min at 72 C) and these products were digested with 5U of HpaI (New England Biolabs) for 2h at 37 C. The fragments were purified using Qiaquick PCR columns (Qiagen), analyzed on an ABI 3130xL genetic analyzer (Applied Biosystems) with peak positions identified by using a set of X-rhodamine (ROX)-labeled MapMarker1000 molecular weight standards (BioVentures). The raw capillary electrophoresis data was processed using Attagraph software (Attagene).

SMILES | outcome | AC50
CCCCCCCCCCCC[N+](C)(C)C | inactive | 1.26 µM (active)
CCCCOC(=O)c1ccc(O)cc1 | inactive | 27 µM (active) and 24.1 µM (active)
O=C(O)c1ccccc1C(=O)OCc1ccccc1 | inactive | –
CN(C)c1ccc(C(=C2C=CC(=[N+](C)C)C=C2)c2ccc(N(C)C)cc2)cc1 | – | 2.19 µM (active)
Cc1ccc(C(C)C)cc1 | inactive | –
COc1ccc2cc(S(=O)(=O)N[C@H](CC(=O)N[C@H](Cc3ccc(CN4[C@H](C)CCC[C@@H]4C)cc3)C(=O)N(C)C(C)C)c3ccc4c(c3)OCO4)ccc2c1 | inactive | –
CCCCCCCCOC(=O)c1cc(O)c(O)c(O)c1 | – | 11.1 µM (active)
COCC(C)OCC(C)OCC(C)O (stereo not given) | inactive | –
Cc1cn([C@H]2C[C@H](N=[N+]=[N-])[C@@H](CO)O2)c(=O)[nH]c1=O | inactive | –
O=c1c(-c2ccc(O)cc2)coc2cc(O)cc(O)c12 | inactive | 27.9 µM (active)
CCCCCCCCCCCCO | inactive | –
Cc1cc2c(cc1C(F)(F)F)N(C(=O)Nc1ccc(Oc3cccnc3C)nc1)CC2 | inactive | –
CC(C)(C)c1csc(-c2cc3cc(OCc4ccccc4CC(=O)O)ccc3o2)n1 | inactive | –
CCCCCCCCN(C)CCCCCCCC | – | 26.5 µM (active)
CCCCCCCCCC(=O)O | inactive | 27.4 µM (active)
CCOC(=O)O[C@H](C)OC(=O)c1ccc2c(c1)cc(C(=O)NC1CCN(C(C)C)CC1)n2Cc1cc(-c2ccc(Cl)s2)on1 | inactive | –
CC(=O)N1CCN(c2ccc(OC[C@H]3CO[C@](Cn4ccnc4)(c4ccc(Cl)cc4Cl)O3)cc2)CC1 | – | 0.942 µM (active)

SMILES | outcome | AC50
CC(O)CC(C)(C)O (stereo not given) | inactive | 37.5 µM (active)
COc1cc(C(=O)NC2CCN(C)CC2)ccc1Nc1ncc2c(n1)N(C1CCCC1)CC(F)(F)C(=O)N2C | – | 1.01 µM (active)
CCCCOC(=O)CC(CC(=O)OCCCC)(OC(C)=O)C(=O)OCCCC | – | 1.18 µM (active) and 705 nM (active)
C[C@]12CC[C@@H]3c4ccc(O)cc4CC[C@H]3[C@@H]1CC[C@H]2O | inactive | 7.87 µM (active) and 6.41 µM (active) and 4.84 µM (active)
Cc1cccc2ccccc12 | inactive | –
CC1=CC(=O)/C(=C(/C)O)C(=O)O1 | inactive | –
CN1C(=O)N(c2ccccc2Br)Cc2cnc(Nc3ccc4c(c3)OCC(CO)O4)nc21 (stereo not given) | inactive | –
O=C1CCC(C2CCCCC2)CC1 | – | 10.4 µM (active) [middle of 4 runs]
Cc1oc2c(NC(=O)c3c(Cl)cccc3Cl)cccc2c1C(C)(C)O | – | 0.116 µM (active)
OCCO | inactive | –
COc1cccc([C@H](O)C2CCN(CCc3ccc(F)cc3)CC2)c1OC | – | 25.8 µM (active)
O=C1c2ccccc2C(=O)N1CCc1noc(-c2ccc(CN3CCCCCC3)s2)n1 | – | 2.09 µM (active)
Cc1ncc(CO)c(CO)c1O | inactive | –
NC(=O)c1nc(-c2cccc(-c3cc(F)ccc3OCC(F)(F)C(F)(F)F)c2)n[nH]1 | – | 8.11 µM (active)
CN(C[C@@H](CC[N+]12CCC(C3CCCCC3)(CC1)CC2)c1ccc(Cl)c(Cl)c1)C(=O)c1cc(C(F)(F)F)cc(C(F)(F)F)c1 | inactive | –
Clc1ccccc1C(c1ccccc1)(c1ccccc1)n1ccnc1 | – | 0.589 µM (active)
CO[C@H]1/C=C/O[C@@]2(C)Oc3c(C)c(O)c4c(O)c(c(/C=N/N5CCN(C)CC5)c(O)c4c3C2=O)NC(=O)/C(C)=C\C=C\[C@H](C)[C@H](O)[C@@H](C)[C@@H](O)[C@@H](C)[C@H](OC(C)=O)[C@@H]1C | – | 461 nM (active) and 369 nM (active)
